Screening results (PubChem)
Shown are actives, neighbours in structure and some others; about 0.92% of the full set was active somewhere.
BLM helicase inh: inhibitors of human Bloom syndrome helicase BLM. P54132. recombinant BLM DNA unwinding, fluorescence dequenching. Potency, µM (doses to about 56.1 µM), for the others: at the highest dose activity change, negative = inhibition, usual class: inhibitors. 350,000 tested, 0.2% active;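 also: plate controls were vehicle for no effect and no enzyme for full effect; nearly all actives have a fitted effect of over 35% in size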
WRN inhibitor: inhibitors of human WRN helicase; Q14191; WRN helicase unwinding, fluorescent forked duplex, kinetic; Potency, µM (highest dose often 114 µM), for the others: at the top dose activity change, negative = inhibition, usual class: inhibitors; 360,000 tested, 0.46% active; AID 651768; also: nearly all actives have a fitted effect of over 55% in size
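Primary qHTS, 1536-well format. 20 nM WRN + compound, 15 min RT; start with 100 nM forked fluorophore/quencher duplex, 2 mM ATP (final); kinetic read ex 525/em 598 nm.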
RECQ1 helicase: blocks DNA unwinding by human RECQ1 | Potency, µM (top dose mostly 57.3 µM), inactives show at the top dose activity, negative = inhibition, hits mostly inhibitors | P46063 | RECQ1 DNA unwinding, red fluorescence kinetic read | AID 2549 | 240,000 tested, 0.54% active;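 also: plate controls were vehicle for no effect and no enzyme for full effect; nearly all actives have a fitted effect of over 30% in size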
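RECQ1T1 50 nM; forked duplex (20 bp + 30-nt ss tails) 200 nM, ATP 2 mM final; pH 8.0, 2 mM MgCl2, 2.5 ug/ml poly(dI-dC); 15 min compound preincubation; discontinuous kinetic read over 2 h at RT.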
APE1 inh-1: inhibitors of human APE1 endonuclease; P27695; recombinant APE1, TAMRA/BHQ-2 abasic DNA cleavage fluorescence; Potency, µM (highest dose often 65.8 µM), inactives show top-dose activity change, negative = inhibition, most hits filed as inhibitors; 350,000 tested, 0.35% active; AID 2517;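 also: plate controls were vehicle for no effect and reference inhibitor for full effect; nearly all actives have a fitted effect of over 55% in size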
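APE1 at 0.75 nM final was preincubated with compound 15 min at room temperature, then 50 nM double-stranded THF abasic-site substrate (5'-TAMRA/3'-BHQ-2) was added. Fluorescence (ex 525/em 598 nm) was read kinetically; third-minus-first read gave activity.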
L3MBTL1 block: L3MBTL1 (human) inhibition; Potency, µM (series often up to 57.1 µM), inactives show at the top dose activity, negative = inhibition, most hits filed as inhibitors; AID 485360; AlphaScreen L3MBTL1–H3K9me1 peptide binding; Q9Y468; 230,000 tested, 0.66% active; also: nearly all actives have a fitted effect of over 60% in size
Target sequence (Q9Y468 whole entry, looked up): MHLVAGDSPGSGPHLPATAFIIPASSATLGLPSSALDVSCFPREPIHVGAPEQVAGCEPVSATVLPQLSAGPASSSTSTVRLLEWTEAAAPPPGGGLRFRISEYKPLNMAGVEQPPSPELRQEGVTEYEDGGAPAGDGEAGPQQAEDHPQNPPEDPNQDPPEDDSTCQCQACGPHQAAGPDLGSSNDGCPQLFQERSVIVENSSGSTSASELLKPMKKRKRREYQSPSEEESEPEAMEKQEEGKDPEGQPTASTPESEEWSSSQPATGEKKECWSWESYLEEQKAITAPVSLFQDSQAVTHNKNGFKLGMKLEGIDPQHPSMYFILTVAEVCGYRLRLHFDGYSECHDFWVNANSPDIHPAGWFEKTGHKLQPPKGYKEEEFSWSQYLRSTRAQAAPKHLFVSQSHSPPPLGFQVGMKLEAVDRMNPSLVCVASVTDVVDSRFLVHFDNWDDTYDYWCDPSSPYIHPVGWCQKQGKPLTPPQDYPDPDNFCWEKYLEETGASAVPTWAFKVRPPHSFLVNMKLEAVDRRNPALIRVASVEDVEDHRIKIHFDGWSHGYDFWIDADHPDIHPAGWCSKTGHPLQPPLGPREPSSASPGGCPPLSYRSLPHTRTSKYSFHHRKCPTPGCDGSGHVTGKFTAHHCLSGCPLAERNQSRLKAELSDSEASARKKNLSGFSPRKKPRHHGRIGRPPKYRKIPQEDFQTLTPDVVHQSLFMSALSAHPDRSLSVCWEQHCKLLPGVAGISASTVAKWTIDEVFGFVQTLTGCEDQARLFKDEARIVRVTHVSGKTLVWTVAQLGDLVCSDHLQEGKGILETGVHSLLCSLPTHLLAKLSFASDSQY
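AlphaScreen assay: L3MBTL1 (50 nM final) was preincubated 30 min at room temperature with biotinylated H3(1-15)K9me1 peptide (75 nM final), then 30 min with library compounds; streptavidin donor and nickel chelate acceptor beads (10 ug/mL final) added, 30 min dark.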
DNA dye displace: displaces fluorescent dye from DNA, flagging APE1 artifacts. shares compounds with APE1 inh-1. DNA fluorescent dye displacement counterscreen, fluorescence. Potency, µM (top dose mostly 28.5 µM), for inactives: at the top dose activity change, negative = inhibition, most hits filed as inhibitors. 480 tested, 7% active. AID 2564;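 also: loss of thiazole orange fluorescence as the dye is displaced from duplex DNA; 0% = ThO with dsDNA and no compound and -100% = ThO without dsDNA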
EndoIV counter: counter-screen for APE1 inhibitors: inhibitors of E. coli endonuclease IV; AID 2565; E. coli Endo IV, fluorogenic AP-site DNA cleavage; 560 tested, 4% active; Potency, µM (titrated, usually from 27.1 µM), for inactives: at the highest dose activity change, negative = inhibition, actives largely listed as inhibitors; shares compounds with APE1 inh-1;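 also: plate controls were uninhibited enzyme wells for no effect and no enzyme buffer wells for full effect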
APE1 inh-2: confirmation of inhibitors of human APE1 endonuclease | Potency, µM (doses to about 57.1 µM), for inactives: top-dose activity change, negative = inhibition, most hits filed as inhibitors | 750 tested, 44% active | shares compounds with APE1 inh-1 | purified APE1, fluorogenic abasic-site DNA cleavage; also: nearly all actives have a fitted effect of over 30% in size
APE1 FP: displaces DNA from human APE1 in FP assay. APE1 binding to TAMRA-labelled double-stranded DNA, fluorescence polarization displacement. 480 tested, 7% active. Potency, µM (doses to about 28.5 µM), without a hit: at the highest dose activity, negative = inhibition, most hits filed as inhibitors. shares compounds with APE1 inh-1
* marks the source's active call; other numbers are inactive results; i = inactive; ? = inconclusive; · = not tested or not shown; [ ] = remark or other dose. Calls follow the shape of the dose curve; as a rule, active = well fitted curve in the direction sought with a large enough effect; inconclusive = small, poorly fitted or top-dose-only effect, or another doubt; inactive = no such curve, though single readings can be large; an effect the other way counts as inactive or inconclusive. Unless noted, % is scaled to controls: 0 for no effect and ±100 for the full control effect; potency is read from the fitted curve at half-maximal effect.

SMILES | BLM helicase inh | WRN inhibitor | RECQ1 helicase | APE1 inh-1 | L3MBTL1 block | DNA dye displace | EndoIV counter | APE1 inh-2 | APE1 FP
Cc1cccc(NC(=O)CN2C(=O)S/C(=C\c3ccc(-c4cccc(C(=O)O)c4C)o3)C2=O)c1 | ? | -10% | -15% | ? | · | · | · | 25µM* | ·
COc1ccc(OCC(=O)OCCN2C(=O)c3ccccc3C2=O)cc1 | -21% | -13% | -10% | ? | -10% | -9% | 4% | ? | 8%
COc1cc(OC)c2c(-c3ccccc3)cc(=O)oc2c1C(CC(=O)N1CCN(c2ccccc2)CC1)c1ccc2c(c1)OCO2 (stereo unspecified) | -11% | · | i | ? | · | 2% | 0% | 13µM* | -43%
N#C/C(=C/c1ccc(N2CCCCCC2)o1)c1ccc(Cl)cc1 | -9% | -21% | ? | 14% | · | · | · | · | ·
CSCC[C@@H]1NC(=O)[C@@H](NC(=O)[C@H](CCCNC(=N)N)NC(=O)[C@H](CC(C)C)NC(=O)[C@H](CCSC)NC(=O)[C@H](CC(=O)O)NC(=O)[C@H](Cc2ccccc2)NC(=O)[C@@H](N)CC(=O)O)CSSC[C@@H](C(=O)N[C@@H](Cc2c[nH]c3ccccc23)C(=O)N[C@@H](CCC(N)=O)C(=O)N[C@@H](Cc2ccc(O)cc2)C(=O)O)NC(=O)[C@@H]2CCCN2C(=O)[C@H](CCCNC(=N)N)NC(=O)[C@H](Cc2ccccc2)NC(=O)[C@H](C(C)C)NC(=O)[C@H](CCCNC(=N)N)NC(=O)CNC(=O)[C@H](CC(C)C)NC1=O | -2% | · | -12% | 3% | · | · | · | · | ·
O=C(CCCN1C(=O)/C(=C/c2cccc(Br)c2)SC1=S)NCCCN1CCOCC1 | -1% | -3% | · | 24% | · | · | · | · | ·
N#Cc1nc(NCCCCO)nc(Nc2ccccc2)n1 | -3% | · | 0% | -12% | · | · | · | · | ·
CCCC(=O)NC(c1cccs1)c1cc([N+](=O)[O-])c2cccnc2c1O (stereo unspecified) | -26% | ? | -20% | 11% | ? | · | · | · | ·
O=[N+]([O-])c1cc(/C=N\Nc2nccs2)ccc1O | 28µM* | · | 11µM* | 7.1µM* | · | 10µM* | 16% | 1.6µM* | 8.9µM*
Nc1c(S(=O)(=O)O)cc(Nc2ccc(Nc3nc(Cl)nc(Nc4ccc(S(=O)(=O)O)cc4)n3)c(S(=O)(=O)O)c2)c2c1C(=O)c1ccccc1C2=O | · | · | 0.89µM* | 0.63µM* | · | · | 10µM* | 0.71µM* | ·
O=C1CCCc2oc3ccc(NS(=O)(=O)c4cccc5cccnc45)cc3c21 | -1% | -7%[11.6 µM] | 9% | ? | -2% | · | · | ? | ·
Cc1ccc(-c2nn(-c3ccccc3)cc2/C=C2\SC(=S)N(CC(=O)O)C2=O)cc1 | -2% | -4% | 0% | ? | -3% | · | · | · | ·
CCOC(=O)C(CCc1ccccc1)NC(C)C(=O)N1CCCC1C(=O)O (stereo unspecified) | 6% | · | 5% | 2.2µM* | · | -9%[57.1 µM] | 15%[57.1 µM] | -4% | 6%[57.1 µM]
COc1ccc2nc3cc(Cl)ccc3c(NCCCN3CCN(CCCNc4c5ccc(Cl)cc5nc5ccc(OC)cc45)CC3)c2c1 | 73% | · | 2% | ? | · | · | · | · | ·
O=c1ccc2c(OCCCCc3ccccc3)c3ccoc3cc2o1 | · | · | -2% | -4% | · | · | -12%[57.1 µM] | -30% | ·
CCn1cc(C(=O)N[C@H](C(=O)O)C(C)C)c(=O)c2cc3c(cc21)OCO3 | 0% | 10% | · | 39% | · | · | · | · | ·
COc1ccc(N2CCN(CC(=O)NC(=O)NCc3ccco3)CC2)cc1 | -1% | -25% | -11% | -2% | -28% | · | · | · | ·
Oc1cc(O)c2c(c1)O[C@H](c1ccc(O)c(O)c1)[C@H](O)C2 | -3% | -6% | -18%[25.9 µM] | -9% | -26% | 2% | 137% | -6%[24.4 µM] | ?
C[C@H](NC(=O)[C@@H](Cc1c[nH]c2ccccc12)NC(=O)[C@@H](N)Cc1cnc[nH]1)C(=O)N[C@@H](Cc1c[nH]c2ccccc12)C(=O)N[C@H](Cc1ccccc1)C(=O)N[C@@H](CCCCN)C(N)=O | -3% | · | 3% | 0% | · | · | · | · | ·
O=C(CN1CCN(S(=O)(=O)c2ccc(Cl)cc2)CC1)c1ccc(O)c(O)c1 | -13% | -30% | · | -2% | · | · | · | · | ·
Cc1ccccc1C(C(=O)NCc1ccco1)N(CC1CCCO1)C(=O)Cn1nnc2ccccc21 (stereo unspecified) | 1% | -6% | -3% | -1% | 30% | · | · | · | ·
Cn1c(NCCO)nc2c1c(=O)n(Cc1ccccc1Cl)c(=O)n2C | 3% | · | · | · | · | · | · | · | ·
N#C/C(=C/c1ccc(-c2cc(C(=O)O)cc(C(=O)O)c2)o1)c1nc2ccccc2s1 | 55% | · | ? | ? | · | ? | ? | 14µM* | -8%
O=C(CSc1nc(NS(=O)(=O)c2ccccc2)cc(=O)[nH]1)Nc1ccc(Cl)cc1 | ? | ? | -1% | -4% | ? | · | · | -16% | ·
O=C(/C=C/c1ccc(O)c(O)c1)OCCc1ccccc1 | -10% | -21% | -18% | ? | · | · | · | · | ·
SMILES | BLM helicase inh | WRN inhibitor | RECQ1 helicase | APE1 inh-1 | L3MBTL1 block | DNA dye displace | EndoIV counter | APE1 inh-2 | APE1 FP
CCn1cc(C(=O)O)c(=O)c2cc3c(cc21)OCO3 | -2% | · | -2% | 2% | -4% | · | 3%[57.1 µM] | -12% | ·
C=C(C)CC(C)(C)C | 2% | · | 15% | 12% | · | · | · | · | ·
CCn1c(C)cc(/C=C2/NC(=O)N(CC(=O)Nc3cccc(C)c3)C2=O)c1C | -1% | -2% | i | -2% | 1% | · | · | · | ·
CCS(=O)(=O)c1c([N+](=O)[O-])ncn1C | ? | -3% | 2% | -2% | 3% | · | · | · | ·
CC(=O)Nc1sc(N)nc1-c1ccccc1 | 3% | 3% | -8% | ? | · | · | · | · | ·
Cc1ccc(C2(O)C(=O)c3ccccc3C2=O)c(O)c1C | -3% | -30% | ? | 3% | 5% | · | · | ? | ·
C[C@@H](C(=O)O)c1cccc(C(=O)c2ccccc2)c1 | -5% | · | -2%[25.9 µM] | · | · | · | · | · | ·
O=C(O)c1cccc(-n2cccc2/C=C2\NC(=O)N(Cc3ccc(F)cc3)C2=O)c1 | -9% | ? | -28% | 10µM* | ? | -6% | -4% | 10µM* | ?
CC[C@@]1(O)C[C@H](O[C@H]2C[C@@H](N(C)C)[C@@H](O[C@H]3C[C@@H](O)[C@@H](O[C@H]4CCC(=O)[C@@H](C)O4)[C@@H](C)O3)[C@@H](C)O2)c2c(cc3c(c2O)C(=O)c2c(O)cccc2C3=O)[C@H]1C(=O)OC | 43% | · | · | · | · | · | · | · | ·
